This passage reports growth results from PubChem BioAssay (NCI).

SMILES strings stand for the structures. Where “and” joins values, the source holds several entries; their conditions need not be identical. Equal entries are not always repeated. Compounds without any hit were thinned out: in the full panel of roughly 83,000, 20% have a hit.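 Each cell line was grown in a 96-well plate and treated with one concentration of compound for 48 hours. Values below 10 were considered active.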 Calls of active or inactive are those of the source.

The test system of this assay is SK-MEL-28 melanoma. In words: NCI-60 one-dose screen, 48 h (100 = growth as untreated, 0 = no growth, -100 = all killed). Conditions: 10 µM.
As to `O=C1C=Cc2ccccc2C1=O`, the growth was 53.2% (inactive).
As for `COC1CC2C=C(C)/C=C/C=C/C(=O)NC(c3ccccc3)C/C=C/CCC(O)CC(=O)C2=C1O` (stereo not given), the figure is -80.9% (active); as for `Cc1ccc(NC(=O)CBr)cc1`, 102% (inactive); as for `Cc1ccc(C(=O)C2C(c3ccccc3)N2C2CCCCC2)cc1` (stereo not given), 105% (inactive) and 102% (inactive).
In the case of `COc1cc(/C=C/[N+](=O)[O-])cc(OC)c1OC` it was -7.3% (active); in that of `O=C(CBr)Nc1ccc(Cl)cc1`, 102% (inactive); in that of `CC(C)c1cc([N+](=O)[O-])cc([N+](=O)[O-])c1O`, 102% (inactive).
In the case of `COc1ccccc1/C=C/[N+](=O)[O-]` it was 79.4% (inactive).
With `O=C(CCl)Nc1ccc(Cl)cc1`, the growth is 69.5% (inactive).
In the case of `Cc1cc(C)c(C[N+](C)(C)C)c(C)c1C` it was -9.07% (active).
Consider `C[C@]12CC[C@H]3[C@@H](CCC4=CC(=O)CC[C@@H]43)[C@@H]1CC[C@@H]2OC(=O)N(CCCl)N=O`, for which the growth was 90.2% (inactive).
In the case of `NNc1ccccc1` it was 107% (inactive).
As for `COc1ccc(/C=C(\C)[N+](=O)[O-])cc1OC`, the figure is -67.2% (active).
As for `C[CH2][Hg][S]c1ccccc1C(=O)O`, the figure is -87.5% (active); as for `NC(=O)c1cc([N+](=O)[O-])c(Cl)c([N+](=O)[O-])c1Cl`, 39.6% (inactive); as for `O=S(=O)(F)c1ccc(Cl)cc1`, 119% (inactive).
In the case of `O=[N+]([O-])/C=C/c1ccc(Cl)cc1[N+](=O)[O-]`, the growth was 85% (inactive).
With `COc1cc([N+](=O)[O-])c2ncccc2c1[N+](=O)[O-]`, the growth was 90.9% (inactive).
As for `Oc1c(I)cc(I)cc1I`, the figure is 101% (inactive).
In the case of `O=[N+]([O-])c1ccc(Br)c([N+](=O)[O-])c1` it was 101% (inactive); in that of `O=[N+]([O-])c1ccc(N(CCO)CCO)c2c1no[n+]2[O-]`, -8.85% (active).
For `COc1cc(/C=C/[N+](=O)[O-])cc(Br)c1OC`, the growth was -19.8% (active).
In the case of `COc1cc(/C=C\[N+](=O)[O-])ccc1O`, the growth is 55.8% (inactive) and 97.3% (inactive).
In the case of `Cc1cc(C(C)(C)c2ccc(O)c(C)c2)ccc1O` it was 100% (inactive).
In the case of `COC12c3c(C)cc(O)c4c(=O)occ(c34)C(=O)C1C13COC(=O)c4c(O)cc(C)c(c41)C(=O)C2C3OC(C)=O` (stereo not given) it was 91.6% (inactive).
